{"source": "PubChem BioAssay (NCATS)", "key": {"[1]": {"test": "qHTS to identify inhibitors of the type 1 interferon - major histocompatibility complex class I in skeletal muscle: primary screen against the NCATS Mechanism Interrogation Plate v5.0 (MIPE) Libary (AID 1347411); note: nearly all actives have a fitted effect of over 65% in size; note: potency is the fitted concentration of half-maximal effect", "conditions": "iHSKM cells + IFN-b, HiBiT-tagged MHC-I luminescence, 24 h; series mostly up to 45.8 µM", "summary_of_the_method": "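Cells were genome-edited human myoblasts carrying a HiBit tag on endogenous HLA-B. They were treated with IFN-beta (4.0 ng/ml) and titrated compounds (top 46 uM) for 24 hrs before lytic HiBiT detection.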"}, "[2]": {"test": "UWB1.289-WTBRCA1 Cancer Cell Toxicity qHTS against the NCATS CANVASS Library (AID 1347354); note: potency is the fitted concentration of half-maximal effect", "conditions": "UWB1.289-WTBRCA1 viability, CellTiter-Glo luminescence, 72 h", "summary_of_the_method": "(§1)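 qHTS cytotoxicity: compounds tested in 11 concentrations on 1000 seeded cells per well over 72 h; bortezomib served as control; signal from CellTiter-Glo luminescence.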"}, "[3]": {"test": "HEK-293 Cancer Cell Toxicity qHTS against the NCATS CANVASS Library (AID 1347355)", "conditions": "HEK-293 viability, CellTiter-Glo luminescence, 72 h", "summary_of_the_method": "as §1"}, "[4]": {"target": "Luciferin 4-monooxygenase (Photinus pyralis) (UniProt P08659)", "sequence (P08659 whole entry, looked up)": "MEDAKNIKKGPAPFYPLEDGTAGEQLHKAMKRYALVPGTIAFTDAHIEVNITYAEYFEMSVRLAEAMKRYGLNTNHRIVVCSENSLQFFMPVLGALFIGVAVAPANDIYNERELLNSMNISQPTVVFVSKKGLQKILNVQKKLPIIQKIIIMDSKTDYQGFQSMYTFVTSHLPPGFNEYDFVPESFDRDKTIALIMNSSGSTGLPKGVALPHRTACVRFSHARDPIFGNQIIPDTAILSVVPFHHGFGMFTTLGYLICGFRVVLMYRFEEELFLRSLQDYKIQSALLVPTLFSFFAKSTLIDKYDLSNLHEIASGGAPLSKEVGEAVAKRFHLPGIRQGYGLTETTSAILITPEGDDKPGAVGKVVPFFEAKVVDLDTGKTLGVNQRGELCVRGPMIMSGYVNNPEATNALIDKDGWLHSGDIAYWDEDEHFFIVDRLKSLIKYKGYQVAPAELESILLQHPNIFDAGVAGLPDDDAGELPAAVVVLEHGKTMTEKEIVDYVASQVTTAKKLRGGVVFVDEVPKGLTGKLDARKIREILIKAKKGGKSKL", "test": "Firefly luciferase counterscreen qHTS: Assay Interference Panel against the NCATS CANVASS Library (AID 1347363)", "conditions": "purified firefly luciferase, luminescence inhibition, 5 min; series mostly up to 57.5 µM", "summary_of_the_method": "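Luminescence inhibition readout: compounds (11-point qHTS) sat 15 min at room temperature with substrate mix (0.013 mM luciferin and ATP), then firefly luciferase was added and signal read 5 min later.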"}, "[5]": {"test": "KB-8-5-11 Cancer Cell Toxicity qHTS against the NCATS CANVASS Library (AID 1347364)", "conditions": "KB-8-5-11 MDR cells viability, CellTiter-Glo, 72 h", "summary_of_the_method": "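Natural products were titrated in 11 points onto KB-8-5-11 cells, 500 per well, and cytotoxicity was scored from CellTiter-Glo luminescence after 72 hr culture.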"}, "[6]": {"test": "KB-3-1 Cancer Cell Toxicity qHTS against the NCATS CANVASS Library (AID 1347366)", "conditions": "KB-3-1 viability, CellTiter-Glo luminescence, 72 h", "summary_of_the_method": "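CellTiter-Glo luminescence measured viability after 72 h at 37C. KB-3-1 cells were seeded at 500 per well in DMEM/10% FBS.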"}, "[7]": {"test": "qHTS for ATAD5 Agonist screened against the NCATS CANVASS Library (AID 1347367)", "conditions": "HEK293T ATAD5-luciferase reporter, luminescence, 16 h; series mostly up to 46.1 µM", "summary_of_the_method": "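Genotoxicity via ATAD5-luciferase luminescence after 16 h compound exposure (11-point series) at 37C in HEK293T-ATAD5 cells. CellTiter-Fluor viability read precedes the luminescence read; MMS serves as positive control.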"}, "[8]": {"test": "qHTS for ATAD5 Antagonist screened against the NCATS CANVASS Library (AID 1347370)", "conditions": "HEK293T-ATAD5-luc, 5-FUrd stimulated, luminescence, 16 h", "summary_of_the_method": "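HEK293T cells with a stably integrated ATAD5-controlled luciferase reporter were exposed to compounds (11-pt) alongside 10 uM 5-fluorouridine as ATAD5 stabilizer for 16hr at 37C. Viability was read by CellTiter-Fluor fluorescence, then ATAD5 by luminescence.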"}, "[9]": {"target": "Nuclear receptor subfamily 1 group I member 3 (Homo sapiens) (UniProt Q14994)", "sequence (Q14994 whole entry, looked up)": "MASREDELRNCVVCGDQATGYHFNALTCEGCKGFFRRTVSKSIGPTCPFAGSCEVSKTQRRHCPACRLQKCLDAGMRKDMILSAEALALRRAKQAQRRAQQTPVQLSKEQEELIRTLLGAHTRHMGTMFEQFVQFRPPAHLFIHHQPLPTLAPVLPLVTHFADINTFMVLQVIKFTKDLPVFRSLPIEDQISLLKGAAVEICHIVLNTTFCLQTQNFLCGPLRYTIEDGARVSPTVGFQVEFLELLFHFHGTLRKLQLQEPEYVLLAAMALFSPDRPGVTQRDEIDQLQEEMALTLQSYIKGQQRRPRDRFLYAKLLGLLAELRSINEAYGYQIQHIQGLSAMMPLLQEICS", "test": "qHTS for Constitutive Androstane Receptor (CAR) Agonist screened against the NCATS CANVASS Library (AID 1347373)", "conditions": "HepG2-hCAR-CYP2B6 luciferase reporter, ONE-Glo luminescence; series mostly up to 46.1 µM", "summary_of_the_method": "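CAR agonism is scored as CYP2B6-promoter luciferase induction in a double-stable transfected HepG2 line, where 1.5uM PK11195 is included in each well. Compounds were tested over a 24hr exposure.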"}, "[10]": {"test": "10-beta competent E. coli microbial cell viability qHTS against the NCATS CANVASS Library (AID 1347376)", "conditions": "E. coli 10-beta viability, BacTiter-Glo ATP luminescence, overnight; series mostly up to 46.1 µM", "summary_of_the_method": "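Cytotoxicity toward competent E. coli is scored from cellular ATP content via BacTiter-Glo luminescence following overnight compound exposure at 37C, 5% CO2.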"}, "[11]": {"test": "qHTS for Antimalaria activity screened against the NCATS CANVASS Library (AID 1347380)", "conditions": "P. falciparum Dd2 growth, SYBR Green fluorescence, 72 h", "summary_of_the_method": "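Growth inhibition of asexual erythrocytic P. falciparum Dd2 was quantified by SYBR Green DNA staining. Cultures grew 72 h with compound (11-point series) in hypoxic gas at 37C; lysis and staining lasted 18 h.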"}, "[12]": {"test": "Inflammasome Signaling qHTS Counterscreen: IL-1-beta AlphaLISA counterscreen against the NCATS CANVASS Library (AID 1347381)", "conditions": "Purified IL-1beta AlphaLISA signal interference counterscreen; series mostly up to 57.5 µM", "summary_of_the_method": "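To flag interference with the AlphaLISA read-out, a known amount of purified IL-1-beta (4 pg) replaced cell supernatant. Detection used anti-IL-1-beta acceptor beads, biotinylated antibody and streptavidin donor beads at room temperature.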"}, "[13]": {"test": "qHTS for Activators of p53 Stress Response Pathway screened against the NCATS CANVASS Library (AID 1347388)", "conditions": "p53RE-bla HCT-116, beta-lactamase reporter, 16 h", "summary_of_the_method": "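Beta-lactamase reporter driven by p53 response elements in HCT-116 cells, read as the 460 nm/530 nm emission ratio after CCF4 loading, following 16 h of exposure to an 11-point series. Cell viability was measured in the same wells by CellTiter-Glo luminescence.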"}, "[14]": {"test": "qHTS assay for small molecule disruptors of mitochondrial membrane potential screened against the NCATS CANVASS Library (AID 1347389)", "conditions": "HepG2 mitochondrial membrane potential, m-MPI red/green ratio, 1.5 h", "summary_of_the_method": "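Compounds tested in 11-point qHTS series on HepG2 cells for 1 hr; membrane-potential dye added for 30 min at 37C. Lower red-to-green ratio indicates loss of potential.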"}, "[15]": {"test": "qHTS for activators of Nrf2/ARE signaling pathway screened against the NCATS CANVASS Library (AID 1347391)", "conditions": "ARE-bla HepG2, beta-lactamase reporter, 16 h; series mostly up to 46.1 µM", "summary_of_the_method": "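Cells carrying an ARE-driven beta-lactamase reporter (HepG2 background) are dosed for 16 h, then stained with CCF4. Cell viability in the same wells is measured by CellTiter-Glo luminescence.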"}, "[16]": {"test": "Vero-766 cells viability qHTS against the NCATS CANVASS Library: Counterscreen for Zika virus inhibition assay (AID 1347394)", "conditions": "Vero 766 viability, CellTiter-Glo luminescence, 72 h", "summary_of_the_method": "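CellTiter Glo luminescence measured cytotoxicity after 72 h at 37C in uninfected Vero 766 cells, plated at 1000 cells/well. Compounds were applied in an 11-point series. Wells without cells defined 100% inhibition.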"}, "[17]": {"test": "Redox Reaction Profiling qHTS: Assay Interference Panel against the NCATS CANVASS Library (AID 1347401)", "conditions": "resazurin-DTT redox cycling, fluorescence, 15 min; series mostly up to 57.1 µM", "summary_of_the_method": "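Cell-free redox surrogate: 5 uM resazurin + 200 uM DTT, 50 mM HEPES pH 7.3/50 mM NaCl; cpds pinned, 11-pt qHTS; Ex525/Em598 read t0 and t=15 min, dark.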"}, "[18]": {"test": "qHTS to identify inhibitors of the type 1 interferon - major histocompatibility complex class I in skeletal muscle: primary screen against the NCATS LOPAC collection (AID 1347405)", "conditions": "iHSKM muscle cells, IFN-b-induced MHC-I HiBiT luminescence, 24 h; series mostly up to 45.9 µM", "summary_of_the_method": "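Cells: C25cl48 human myoblasts, HiBiT-tagged HLA-B*08:01, stimulated with IFN-beta 4.0 ng/ml. Compounds are titrated 1:4.3 over 7 points from 46 uM final and incubated 24 hrs; endogenous MHC class I is quantified by HiBiT lytic luminescence.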"}, "[19]": {"test": "qHTS for inhibitors of adenylyl cyclases using a fission yeast platform: a pilot screen against the NCATS LOPAC library (AID 1347410)", "conditions": "S. pombe CHP2027, fbp1-GFP fluorescence, 18 h, yeast expressing mammalian AC9 and human GNAS; series mostly up to 57.5 µM", "summary_of_the_method": "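GFP from fbp1-GFP reporter, read by Acumen laser cytometry, indicates AC inhibition in fission yeast expressing AC9, GNAS and PDE4D2. Cells grown 18 h in the dark at 30C with compounds, final up to 57 uM.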"}}, "note": "Results filed as inconclusive are left out. A call without a number means that no potency is given here. Calls of active or inactive are those of the source. Calls come from the whole dose curve; as a rule, active = well fitted curve in the direction sought with a large enough effect; inconclusive = small, poorly fitted or top-dose-only effect, or another doubt; inactive = no such curve, though single readings can be large; an effect the other way counts as inactive or inconclusive."}
{"smiles": "O=C(NCC(=O)N1CCCC1)Nc1ccc2cnccc2c1", "values": [{"measurement": "Potency", "setting": "[1]", "result": "inactive"}]}
{"smiles": "Cc1nc(NC(=O)N2CCCC2C(N)=O)sc1-c1ccnc(C(C)(C)C(F)(F)F)c1", "note": "(configuration not stated)", "values": [{"measurement": "Potency", "setting": "[1]", "result": "4.66 µM (active)"}]}
{"smiles": "CC(C)CC(=O)c1c(O)cc2c(c1O)C(CC(C)C)C1=C(O2)C(C)(C)C(=O)C(C)(C)C1=O", "note": "(configuration not stated)", "values": [{"measurement": "Potency", "setting": "[2]", "result": "18.8 µM (active)"}, {"measurement": "Potency", "setting": "[3]", "result": "20.9 µM (active)"}, {"measurement": "outcome", "setting": "[4]", "result": "inactive"}, {"measurement": "Potency", "setting": "[5]", "result": "16.6 µM (active)"}, {"measurement": "Potency", "setting": "[6]", "result": "26.4 µM (active)"}, {"measurement": "outcome", "setting": "[7]", "result": "inactive"}, {"measurement": "Potency", "setting": "[8]", "result": "20.9 µM (active)"}, {"measurement": "outcome", "setting": "[9]", "result": "inactive"}, {"measurement": "outcome", "setting": "[10]", "result": "inactive"}, {"measurement": "Potency", "setting": "[11]", "result": "0.594 µM (active)"}, {"measurement": "outcome", "setting": "[12]", "result": "inactive"}, {"measurement": "Potency", "setting": "[13]", "result": "20.9 µM (active)"}, {"measurement": "Potency", "setting": "[14]", "result": "3.31 µM (active)"}, {"measurement": "outcome", "setting": "[15]", "result": "inactive"}, {"measurement": "Potency", "setting": "[16]", "result": "6.6 µM (active)"}, {"measurement": "outcome", "setting": "[17]", "result": "inactive"}]}
{"smiles": "FC(F)(F)c1ccc(CNc2ccc(Cc3c[nH]c4ncc(Cl)cc34)cn2)cn1", "values": [{"measurement": "Potency", "setting": "[1]", "result": "inactive"}]}
{"smiles": "CCC[C@H](N[C@H]1CCc2cc(F)cc(F)c2C1)C(=O)Nc1cn(C(C)(C)CNCC(C)(C)C)cn1", "values": [{"measurement": "Potency", "setting": "[1]", "result": "inactive"}]}
{"smiles": "CCNC1(C(N)=O)CCN(c2ncnc3c2nc(-c2ccccc2Cl)n3-c2ccc(Cl)cc2)CC1", "values": [{"measurement": "Potency", "setting": "[1]", "result": "inactive"}]}
{"smiles": "Cn1cc(-c2ccc(F)c(C(F)(F)F)c2)nc1C1CCN(c2ncnc3[nH]ncc23)CC1", "values": [{"measurement": "Potency", "setting": "[1]", "result": "inactive"}]}
{"smiles": "Fc1ccc(-c2nc(-c3ccccc3F)[nH]c2-c2ccncc2)cc1", "values": [{"measurement": "Potency", "setting": "[1]", "result": "inactive"}]}
{"smiles": "CN[C@H]1CC[C@@H](c2ccc(Cl)c(Cl)c2)c2ccccc21", "values": [{"measurement": "Potency", "setting": "[18]", "result": "28.2 µM (active)"}, {"measurement": "outcome", "setting": "[19]", "result": "inactive"}]}
{"smiles": "CN(C)N(C)C(=O)[C@@]1(Cc2ccccc2)CCCN(C(=O)[C@@H](Cc2c[nH]c3ccccc23)NC(=O)C(C)(C)N)C1", "values": [{"measurement": "Potency", "setting": "[1]", "result": "inactive"}]}
{"smiles": "Cc1cccc(CC(=O)N2CCc3c2ccc(-c2cn(C)c4ncnc(N)c24)c3F)n1", "values": [{"measurement": "Potency", "setting": "[1]", "result": "inactive"}]}
